About 8,600 (12%) of roughly 69,000 compounds showed an effect of 50% or more. This is one part of a sample in which strong results are shown more often than they occur.

In this assay the test system is Plasmodium berghei. As to the kind of experiment: Screen against P. berghei liver stage (PbLuc), transformed with Luciferase, at 10uM. In kind it is functional, HepG2. Particulars: tested at 10 uM.
On to `COCCC(=O)N1CCC2(CCN(Cc3cccc(F)c3)CC2)C1`, for which the INHIBITION was 49.7%.
On to `c1ccc(CN2CCc3ncnc(-c4ccsc4)c3CC2)nc1`, for which the INHIBITION was 19.9%.
On to `Cc1ccc2[nH]c(CN(C)Cc3n[nH]c4c3CCC4)nc2c1`, for which the INHIBITION is given as -30.5%.
With `CC(C)NC(=O)c1cnc(Sc2nccn2C)c(Cl)c1`, the INHIBITION turned out to be 62.8%.
Turning to `COc1cccc([C@H]2CN(C(=O)c3scc4c3CCCC4)C[C@@H]2N)c1`, the INHIBITION came out at 60.1%.
For `CN(CC(F)(F)F)C(=O)COc1nc(Cc2ccc(F)cc2)no1`, the INHIBITION is listed as 40.6%.
For `O=C(NC1CCC1)[C@@H]1C[C@@H]2CCN(CCc3ccccc3)C[C@H]2O1`, the INHIBITION is recorded as 81.2%.
For the compound `COCCn1c2c(ccc1=O)CCN(Cc1ccoc1)CC2`, the INHIBITION is recorded as 25.1%.
In the case of `Cc1cc(S(=O)(=O)N2CCCN3CCCC3C2)ccc1F` (centres undefined) it was 88.1%; in that of `Cc1nn(C)c(C)c1S(=O)(=O)NCC1(C(N)=O)CCOCC1`, 74.5%.
The same measure for `O=C(N1CCCC1)C12CC(CN1Cc1nccs1)C2`: -2.03%.
As to `COc1c(CNCc2ccc(Cn3ccnc3)cc2)c(C)nn1C`, the INHIBITION was 16.8%.
Consider `CCN1CCCC(O)(c2nc(C)c(CCOc3ccccc3Cl)s2)CC1` (centres undefined), for which the INHIBITION is 28%.
`c1ccc2c(CC3CN(Cc4nccs4)CCO3)cccc2c1` (centres undefined): the INHIBITION was 53.3%.
The same measure for `O=c1c(Cc2ccccc2)c(O)ccn1Cc1ccco1`: 34%.
For the compound `CN(C)CCCN(CCC#N)C(=O)Nc1ccc2[nH]ccc2c1`, the INHIBITION is recorded as 35.9%.
In the case of `O=C(c1cccc(Cl)c1)N1CCCn2c(CN3CCCCC3)nnc2C1` it was 55.2%; in that of `O=C1NCCN(C(=O)CCN2CCCO2)C1c1cccc(F)c1` (centres undefined), 5.15%; in that of `Cc1oc(-c2ccsc2)nc1CNC(C)Cn1cccn1` (centres undefined), 39.7%.
Take `Cc1ccc(N2CCCC(NCc3ccc(-n4ccnc4)cc3)C2)nn1` (centres undefined): the INHIBITION worked out at 11.5%.
On to `Cc1noc(CN(C)c2nc(-c3ccco3)nc3c2CCN(C)CC3)n1`, for which the INHIBITION was found to be 28.8%.
Consider `COc1cccc(C=CCCN2CCN(S(C)(=O)=O)CC2)c1`, for which the INHIBITION stood at -104%.
The same measure for `CC(C)n1cnnc1CN(C)C(=O)c1ccccc1-n1cncn1`: 31.7%.
The same measure for `Cn1cnc2c1C(COCC1CC1)CN(C(=O)c1cscn1)C2` (centres undefined): 58.8%; for `COc1ccccc1N1CCN(Cc2ncc(C)c(OC)c2C)CC1=O`: 37.4%.
For `CC(C)c1nn(C)c(Cl)c1CNCc1ccc(N(C)C)nc1`, the INHIBITION is listed as 18.85%.
For `c1ccc(-c2nnc(CNCCn3cccn3)o2)cc1`, the INHIBITION is listed as 32.6%.
With `CC(CNC(=O)c1cc(Cl)ccc1F)N1CCCC1` (centres undefined), the INHIBITION is given as 33.8%.
The same measure for `Cc1ccc(CN2CCc3c(nnn3C)C2COCc2ccccc2)s1` (centres undefined): 59.3%; for `CC(C)Nc1nc2c(c(NC3CC3)n1)CN(C(=O)c1ccsc1)CC2`: 79.2%; for `CCS(=O)(=O)CCNC(=O)C1(c2cccc(Cl)c2)CC1`: 44.8%.
In the case of `CN(C)CCn1c2c(ccc1=O)CC(NC(=O)c1ccsc1)CC2` (centres undefined) it was 37.5%.
In the case of `CN1CCOC2(CCCN(C(=O)C3CCCCC3)C2)C1` (centres undefined), the INHIBITION is given as 9.97%.
The same measure for `CCCS(=O)(=O)N1CCN(c2ccc3nnc(CC)n3n2)CC1`: -37.2%.
As to `Cc1ccc(N2C[C@H]3CCC[C@@]3(COc3cccnc3)C2)nn1`, the INHIBITION is on record as -44.2%.
`COc1ccc2c(c1)C(C(=O)NCCN1CCOC1=O)CC(=O)N2` (centres undefined): the INHIBITION is 34.9%.
The same measure for `Cn1cc(CN2CCC(F)(F)C3(CCN(c4cccc(F)c4)C3)C2)cn1` (centres undefined): -0.371%; for `Cc1nn(-c2ccccc2)cc1C(=O)N1CCCC(n2ccnc2C)C1` (centres undefined): 27.6%.
For `O=S1(=O)C[C@@H]2[C@H](C1)N(Cc1cc(F)cc(F)c1)CCN2CCO`, the INHIBITION is given as 33.7%.
With `O=C(NCCc1c[nH]c2ccccc12)C1CCC(Cn2cnnn2)CC1` (centres undefined), the INHIBITION was -65.9%.
Regarding `CCc1nc(CN(C(C)=O)C2CCN(CC3CCOCC3)C2)no1` (centres undefined), the INHIBITION is recorded as 17.4%.
With `CN(C)S(=O)(=O)N1CCC2(COCc3cnc(-c4ccccc4)nc32)C1` (centres undefined), the INHIBITION was determined as 29.7%.
In the case of `O=C(NC1CC1)[C@H]1C[C@H]2OCC[C@H]2N(Cc2ccc(F)cc2)C1` it was -15.3%.
The same measure for `Cn1ccc(C(=O)N2CCCC(Cc3cccc4ncccc34)C2)n1` (centres undefined): 75.1%; for `CC(NC(=O)N1CCCN(CC(F)F)CC1)c1ccco1` (centres undefined): 62.3%.
On to `NC(=O)N1CCCC(C(=O)N2CCN(c3nsc4ccccc34)CC2)C1` (centres undefined), for which the INHIBITION stood at 35.8%.
Take `COCCN(C)C[C@@H]1CN(C(=O)c2ccc(SC)cc2)C[C@@H]1CO`: the INHIBITION is given as 19.4%.
As for `Cn1cc(N2C(=O)C[C@@H]3[C@@H]2CCN3C(=O)c2ccco2)cn1`, the INHIBITION was 12.2%.
For `CN(C)S(=O)(=O)N1CCC2(CC1)CC(Oc1ccccn1)CO2` (centres undefined), the INHIBITION was -60.2%.
Regarding `COCC1CCCCN1C(=O)c1cc(Cn2ccc3ccccc32)[nH]n1` (centres undefined), the INHIBITION is -14.9%.
For `CCOCCCNC(=O)CN(c1cccc(F)c1)S(C)(=O)=O`, the INHIBITION is 30%.
For `O=c1[nH]c(N2CC(O)C2)nc2c1cnn2-c1ccccc1`, the INHIBITION is recorded as 17.1%.
`CN1C(=O)C2(CCN(S(C)(=O)=O)CC2)c2cc(F)ccc21`: the INHIBITION was 17.7%.
For `COc1cccc(CC(=O)N2CCC(NCc3c[nH]nc3C)CC2)c1`, the INHIBITION is listed as -17.35%.

(Values after ChEMBL document CHEMBL4513216, “Probing the Open Global Health Chemical Diversity Library for Multistage-Active Starting Points for Next-Generation Antimalarials” (ACS Infect Dis, 2020).)
